# The supplement of paper PMC6992640
# ± gives the standard deviation of the averaged measurements.
# Experiments:
# Assay in all cases: cell viability (% of vehicle); higher = less cytotoxic
# HCI01 [1] = cells of a triple-negative basal-like breast cancer xenograft; conditions: 1 µM; 72 h
# UCD52 [2] = cells of a triple-negative basal-like breast cancer xenograft; conditions: 1 µM; 72 h
# WHIM2 [3] = cells of a triple-negative basal-like breast cancer xenograft; conditions: 1 µM; 72 h
# WHIM30 [4] = cells of a triple-negative basal-like breast cancer xenograft; conditions: 1 µM; 72 h
# HCI01 [5] = conditions: 10 µM; 72 h
# HCI03 = cells of an ER-positive luminal breast cancer xenograft; conditions: 10 µM; 72 h
# HCI09 = cells of a triple-negative luminal androgen receptor type breast cancer xenograft; conditions: 10 µM; 72 h
# HCI11 = cells of an ER-positive luminal breast cancer xenograft; conditions: 10 µM; 72 h
# HCI13 = cells of an ER-positive luminal breast cancer xenograft; conditions: 10 µM; 72 h
# HCI16 = cells of a triple-negative basal-like breast cancer xenograft; conditions: 10 µM; 72 h
# UCD52 [6] = conditions: 10 µM; 72 h
# WHIM2 [7] = conditions: 10 µM; 72 h
# WHIM30 [8] = conditions: 10 µM; 72 h
SMILES,cell viability (HCI01 [1]),cell viability (UCD52 [2]),cell viability (WHIM2 [3]),cell viability (WHIM30 [4]),cell viability (HCI01 [5]),cell viability (HCI03),cell viability (HCI09),cell viability (HCI11),cell viability (HCI13),cell viability (HCI16),cell viability (UCD52 [6]),cell viability (WHIM2 [7]),cell viability (WHIM30 [8])
CN1CCN(c2ccc(C(=O)/N=c3\[nH][nH]c4ccc(Cc5cc(F)cc(F)c5)cc34)c(NC3CCOCC3)c2)CC1 [Entrectinib],92.3,72.6,81.7,71.9,28.2 ± 2.5,59.8,22.8 ± 0.65,48.9,41 ± 5.5,58.5,36.98 ± 0.05,42.6 ± 4.1,41.8 ± 12
CNCCC(Oc1ccc(C(F)(F)F)cc1)c1ccccc1.Cl (stereo not drawn) [Fluoxetine HCl],91.1,75.6,99.1,84.1,98.1 ± 5,98.4,84.6 ± 29,75.2,104 ± 12,58.6,47.8 ± 1.9,44.9 ± 6,65.9 ± 10
Cc1c(-c2ccc(O)cc2)n(Cc2ccc(OCCN3CCCCCC3)cc2)c2ccc(O)cc12.Cl [Bazedoxifene HCl],120,94.2,89.7,91.6,56.4 ± 32,41.6,21.6 ± 0.65,73.9,38 ± 6.1,114,45.6 ± 2.9,53.2 ± 6.3,83.1 ± 1.6
COC(=O)NC(C(=O)NC(Cc1ccccc1)C(O)CN(Cc1ccc(-c2ccccn2)cc1)NC(=O)C(NC(=O)OC)C(C)(C)C)C(C)(C)C (stereo not drawn) [Atazanavir],92.8,80.2,91.7,84.6,88.35 ± 0.71,80,57.5 ± 2,74.5,81.7 ± 5.1,151,51.6 ± 3.1,73.7 ± 1.3,82.1 ± 5.5
CC(C)c1nc(CN(C)C(=O)NC(C(=O)NC(Cc2ccccc2)CC(O)C(Cc2ccccc2)NC(=O)OCc2cncs2)C(C)C)cs1 (stereo not drawn) [Ritonavir],88.2,82.1,88.4,91.1,72 ± 3.7,98,48.2 ± 0.57,83.6,57.8 ± 3.3,96.1,41.5 ± 0.54,62.6 ± 2.7,82 ± 16
CNC1CCC(c2ccc(Cl)c(Cl)c2)c2ccccc21.Cl (stereo not drawn) [Sertraline HCl],92.9,78.6,101,85.2,27.7 ± 2.6,74.8,32.2 ± 4.6,79.2,118 ± 3.2,60.4,29.3 ± 0.42,42.8 ± 3.1,58.9 ± 1.9
COc1ncc(-c2ccc3nccc(-c4ccnnc4)c3c2)cc1NS(=O)(=O)c1ccc(F)cc1F,53,23.2,31.9,48,64.11 ± 0.34,65.6,26.64 ± 0.21,70.3,,147,43.4 ± 1,49.7 ± 7.6,42.9 ± 2.3
CNC(=O)c1cc(Oc2ccc(NC(=O)Nc3ccc(Cl)c(C(F)(F)F)c3)c(F)c2)ccn1.Cl [Regorafenib hydrochloride],104,71.5,104,98.7,56.2 ± 0.73,114,82.2 ± 10,65.5,36.7 ± 1.2,62.7,93.8 ± 11,97.7 ± 4.6,60.6 ± 32
